Only some compounds are listed: those with a hit (about 0.92% of all), similar ones and a draw of the others.
APEX1 inh – blocks human APE1 abasic DNA cleavage; recombinant APE1, TAMRA/BHQ-2 abasic DNA cleavage fluorescence; hit rate 0.35% among 350,000; Potency, µM (titrated, usually from 65.8 µM), inactives show at the highest dose activity change, negative = inhibition, most hits filed as inhibitors;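 note: plate controls were vehicle for no effect and reference inhibitor for full effect; nearly all actives have a fitted effect of over 55% in size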
Target sequence (P27695 whole entry, looked up): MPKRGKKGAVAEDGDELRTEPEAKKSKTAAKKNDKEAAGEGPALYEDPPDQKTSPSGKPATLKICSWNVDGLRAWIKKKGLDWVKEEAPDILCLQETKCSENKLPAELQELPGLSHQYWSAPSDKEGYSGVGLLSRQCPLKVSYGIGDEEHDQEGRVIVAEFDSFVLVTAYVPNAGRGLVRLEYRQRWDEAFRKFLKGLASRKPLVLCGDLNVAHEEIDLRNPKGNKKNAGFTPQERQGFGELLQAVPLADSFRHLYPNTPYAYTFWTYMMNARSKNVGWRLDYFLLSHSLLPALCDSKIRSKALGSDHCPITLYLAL
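APE1 at 0.75 nM preincubated 15 min at room temperature with compound. Reaction then started with 50 nM double-stranded THF-abasic substrate labelled with TAMRA/BHQ-2, and 525/598 nm fluorescence read kinetically. Activity taken as third-minus-first read difference, normalized to DMSO and NSC13755 controls.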
TDP1 inh – TDP1 (human) enzyme inhibition. AID 485290. recombinant TDP1, AlphaScreen DNA substrate cleavage. Q9NUW8. Potency, µM (top dose mostly 130 µM), for the others: at the highest dose activity change, negative = inhibition, most hits filed as inhibitors. hit rate 0.28% among 350,000; note: nearly all actives have a fitted effect of over 40% in size
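Steps: enzyme plus compound, 15 min RT; add biotin/phosphotyrosine-FITC oligonucleotide (15 nM final), react 5 min; add donor/acceptor beads (10 ug/ml final), 10 min; read AlphaScreen. Tdp1 at 1 nM final.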
RECQ1 inh – RECQ1 (human) helicase inhibition; RECQ1 DNA unwinding, red fluorescence kinetic read; hit rate 0.54% among 240,000; P46063; Potency, µM (series often up to 57.3 µM), inactives show top-dose activity, negative = inhibition, hits mostly inhibitors; AID 2549;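 note: plate controls were vehicle for no effect and no enzyme for full effect; nearly all actives have a fitted effect of over 30% in size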
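RECQ1T1 50 nM; forked duplex (20 bp + 30-nt ss tails) 200 nM, ATP 2 mM final; pH 8.0, 2 mM MgCl2, 2.5 ug/ml poly(dI-dC); 15 min compound preincubation; discontinuous kinetic read over 2 h at RT.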
FEN1 inhibitor – inhibitors of human flap endonuclease 1 | P39748 | Potency, µM (doses to about 114 µM), for inactives: at the highest dose activity change, negative = inhibition, hits mostly inhibitors | Recombinant FEN1 flap cleavage, fluorescence, 15 min | hit rate 0.35% among 390,000; note: nearly all actives have a fitted effect of over 65% in size
Target sequence (P39748 whole entry, looked up): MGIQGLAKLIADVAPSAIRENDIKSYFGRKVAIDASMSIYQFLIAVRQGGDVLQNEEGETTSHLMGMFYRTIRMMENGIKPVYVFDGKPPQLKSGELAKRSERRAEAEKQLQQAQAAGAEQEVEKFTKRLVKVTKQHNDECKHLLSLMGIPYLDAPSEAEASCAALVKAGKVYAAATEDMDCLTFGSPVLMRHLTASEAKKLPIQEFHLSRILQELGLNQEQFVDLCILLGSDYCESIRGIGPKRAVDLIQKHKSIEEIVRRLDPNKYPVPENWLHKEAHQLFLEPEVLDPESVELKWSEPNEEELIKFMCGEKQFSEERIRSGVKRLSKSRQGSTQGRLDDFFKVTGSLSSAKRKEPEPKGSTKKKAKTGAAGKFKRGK
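Recombinant FEN1 (10 nM) was preincubated with pin-transferred compounds for 15 min at room temperature, then flap DNA substrate (50 nM final) was added. Plates were read at 0 and 15 min, and normalized concentration–response data were fitted to a four-parameter Hill equation.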
BLM helicase inh – Bloom syndrome helicase (human) inhibition; AID 2528; hit rate 0.2% among 350,000; P54132; recombinant BLM DNA unwinding, fluorescence dequenching; Potency, µM (titrated, usually from 56.1 µM), for the others: at the highest dose activity change, negative = inhibition, actives largely listed as inhibitors;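 note: plate controls were vehicle for no effect and no enzyme for full effect; nearly all actives have a fitted effect of over 35% in size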
Numbers without * were called inactive; i = inactive; ? = inconclusive; . = not tested or not shown; ! = repeats disagree; [ ] = dose if it differs, or a comment. Calls come from the whole dose curve; as a rule, active = well fitted curve in the direction sought with a large enough effect; inconclusive = small, poorly fitted or top-dose-only effect, or another doubt; inactive = no such curve, though single readings can be large; an effect the other way counts as inactive or inconclusive. Unless noted, % is set by controls: 0 for no effect and ±100 for the full control effect; potency is the fitted concentration of half-maximal effect.

SMILES | APEX1 inh | TDP1 inh | RECQ1 inh | FEN1 inhibitor | BLM helicase inh
COC(=O)C1=C[C@@H](C(=O)OC)C2C3=C(C(=O)[C@@]2(C)NC(=O)c2ccccc2)[C@H](C)n2c(=O)n(-c4ccccc4)c(=O)n2[C@@H]3C1 (some centres not stated) | -1.3% | 8.5% | 9.8% | -4.3% | 6.0%
NCCC[C@@H](CC(=O)N[C@@H]1CCNC[C@H]1C(=O)N[C@H](CC(=O)N[C@@H](CCC(=O)O)CC(=O)O)Cc1ccccc1)NC(=O)C[C@H](CO)NC(=O)[C@@H]1CNCC[C@H]1N | -6.1% | 0.0% | 3.6% | . | 22.4µM*
Cc1ccc(C(O)C2=CCCC2=O)cc1 (configuration not stated) | 20.3% | 6.9% | -6.4% | . | 4.3%
Cc1coc2c(C)c3oc(=O)c(CCC(=O)N[C@@H](C)C(=O)N[C@@H](Cc4ccccc4)C(=O)O)c(C)c3cc12 | 13.4µM* | . | . | -1.8% | -5.6%
CC1CCCCC1NC(=S)NC(=O)c1ccccc1Cl (configuration not stated) | -14.3% | -4.9% | . | -13.8% | .
CC1=CCC(C(=O)O)C(C(=O)NC2CCCCC2)C1 (configuration not stated) | 11.3% | 31.6µM* | . | 1.5% | -5.8%
O=C(Oc1ccccc1)N1CCC[C@@]2(CCN(c3ccccc3)C2)C1 | 0.4% | . | -8.6% | . | 1.3%
COc1ccc(C2=C(Nc3ccc(Br)c(C)c3)c3ccccc3C2=O)cc1 | . | 12.5% | . | 8.1% | -5.3%
C=CCn1c(N)c(C(=O)NCC2CCCO2)sc1=S (configuration not stated) | 14.4% | 0.0% | 9.0% | -3.1% | 1.7%
O=C(CNC1=NCCS1)c1c[nH]c2ccccc12 | . | . | . | -9.9% | .
O=C(O)CC(C(=O)O)c1ccc(OCCCCOc2ccc(C(CC(=O)O)C(=O)O)cc2)cc1 (configuration not stated) | -2.2% | 28.2µM* | . | 8.5% | 3.3%
COc1ccccc1CNc1cc(-c2ccccc2C)ncn1 | -2.9% | . | -6.9% | . | 3.4%
COc1ccc2ccccc2c1/C=N/N1C(=O)CSC1=S | -6.4% | 2.7% | 28.2µM* | -5.4% | -12.7%
COc1cccc(C(=O)N(Cc2sccc2C)C2CCS(=O)(=O)C2)c1 (configuration not stated) | . | 1.2% | . | -0.3% | 0.1%
COc1ccc(OC)c2nc3c(C(=O)NCCN(C)C)cccc3nc12 | . | . | . | 14.1µM* | .
COc1ccc(-c2cc(C(=O)NCc3ccco3)c3ccccc3n2)c(OC)c1 | -0.4% | 8.91µM* | . | 4.9% | -9.4%
COc1cc2c(Nc3ccc(Br)cc3F)ncnc2cc1OCC1CCN(C)CC1 | . | . | . | . | 79.0%
O=c1c2ccccc2nc2sc(Nc3cccc(Cl)c3)nn12 | -29.3% | . | . | 16.5% | .
CSCC[C@H](NC(=O)[C@H](Cc1ccccc1)NC(=O)[C@H](Cc1cnc[nH]1)NC(=O)CNC(=O)[C@@H](NC(=O)[C@H](C)NC(=O)[C@H](Cc1c[nH]c2ccccc12)NC(=O)[C@H](CCC(N)=O)NC(=O)[C@@H]1CCCN1C(=O)[C@@H](NC(=O)[C@@H]1CCC(=O)N1)C(C)C)C(C)C)C(N)=O | -4.0% | 3.0% | -5.4% | . | -1.1%
CC1=NN(c2ccc(Cl)c(C(=O)O)c2)C(=O)C1 | ? | . | 9.1% | ? | -10.0%
Cc1ccc2nc(CS)[nH]c2c1 | . | . | . | -1.0% | .
FC(F)(F)C1=Nc2cccc3cccc(c23)N1 | -5.2% | . | . | 50.1µM* | .
COc1ccc(-c2ccc(OC)c(C3C4C=CCCC4(C)C(=O)N3Cc3ccccc3)c2)cc1OC (configuration not stated) | 7.7% | 15.0% | -12.5% | -26.0% | -10.1%
CC1(C)CC(=O)C(N=Nc2cc(S(=O)(=O)N3CCOCC3)ccc2Cl)=C(O)C1 | 10µM* | ? | -9.2% | 16.5% | -18.0%
COc1ccc(C2/C=C\[C@H](O[Si](C)(C)C(C)(C)C)[C@H](C(C)C)CC(=O)N2Cc2ccccc2)cc1 (some centres not stated) | -5.4% | 5.1% | i | . | 0.5%[75.6 µM]
SMILES | APEX1 inh | TDP1 inh | RECQ1 inh | FEN1 inhibitor | BLM helicase inh
CC(C)(C)n1ncc2c(=O)n(Cc3ccccc3Cl)cnc21 | 1.2% | . | . | 9.2% | .
Cc1cc2c(s1)c1c(C)nn(Cc3ccccc3F)c(=O)c1n2C | -1.6% | . | . | . | .
O=C(O)c1ccc2c(=O)n3cc(C(=O)c4ccccc4O)cc(Cl)c3nc2c1 | -6.0% | . | 12.6% | 35.5µM* | -3.9%
COc1ccccc1NC(=O)C(=N\O)/C(C)=N/O | 22.4µM* | ? | -5.7% | -13.1% | -3.3%
O=c1c2cc(F)ccc2sn1-c1ccccc1 | 39.2% | 0.8% | . | 79.4µM* | .
O=C=Nc1ccc(Cc2ccc(N=C=O)cc2)cc1 | 2.6% | 5.9% | -6.8% | . | .
O=C(NCC(c1cccs1)S(=O)(=O)c1cccs1)c1cccc(F)c1 (configuration not stated) | . | 2.8% | . | -15.7% | 2.7%
O=C(O)[C@@H](O)[C@@H](O)[C@H](O)[C@H](O)CO | ? | 7.94µM*! | -14.6% | -6.2% | -6.9%
COCc1cc(C)nc(N/N=C/c2ccc(-c3ccc(C(=O)O)c(Cl)c3)o2)c1C#N | ? | 28.2µM* | ? | . | -0.7%
CCN(CC)C(=O)CSc1nc2ccccc2c(=O)n1-c1cccc(OC)c1 | -0.5% | 2.6% | 14.8% | 4.6% | -2.1%
CCCCCCCCCCCCCCCC(=O)OC[C@H](O)[C@H]1OC(=O)C(O)=C1O | 8.91µM* | . | . | . | .
Cc1ccc2c(c1)-c1c(cnc3cc(-c4ccc(F)cc4)nn13)CO2 | . | 3.2% | . | -4.3% | -2.2%
C=CCn1c(N)c(C(=O)NCC2CCCO2)c2nc3ccccc3nc21 (configuration not stated) | -2.0% | 1.0% | -7.8% | -12.1% | 5.62µM*
CC(=O)Nc1ccc(/C(C)=N/Nc2nc(Nc3ccccc3)nc(N3CCOCC3)n2)cc1 | 0.2% | -1.2% | -2.4% | -16.6% | -1.7%
COc1cc2c(NC3CCN(C)CC3)nc(N3CCCCC3)nc2cc1OCCCN(C)C | . | . | . | 25.1µM* | .
COC(=O)C/C=C\[C@H](C)[C@H](CO)NS(=O)(=O)c1ccc(C)cc1 | -5.0%[12.4 µM] | 3.7%[21 µM] | i[11.5 µM] | . | 3.9%[12.4 µM]
CCn1ncc(Br)c1C(=O)Nc1ccc(OC(F)(F)F)cc1 | -21.1% | . | . | -1.4% | -6.5%
COc1ccc(-c2ccc3c(c2)S(=O)(=O)c2cccc(C(=O)NCc4ccccc4Cl)c2C3=O)cc1OC | -41.2% | 25.1µM* | . | ? | .
Cn1nc(-c2ccc(Cl)cc2)c2cc(C(=O)NCCCN3CCCC3)sc21 | -11.4% | 6.5% | 14.1% | 31.6µM* | 151.8%
O=C1c2cccc3c([N+](=O)[O-])ccc(c23)C(=O)N1O | -43.7% | . | . | 3.16µM* | -15.8%
COC(=O)C[C@](O)(CCCC(C)(C)O)C(=O)O[C@@H]1C(OC)=CC23CCCN2CCc2cc4c(cc2[C@H]13)OCO4 (some centres not stated) | -5.7% | . | . | . | .
NNC(=S)Nc1cccc(-c2n[nH]c(=S)o2)c1 | -4.3% | -7.7% | 27.1% | 50.1µM* | -1.2%
Cc1nc2c(=O)[nH]c(=S)[nH]c2[nH]c1=O | . | . | . | 28.2µM* | .
COc1cc(C(=O)OC(C)C(=O)NC2CCCCC2C)c([N+](=O)[O-])cc1OC (configuration not stated) | -7.3% | . | . | 2.7% | .
COc1ccc(OC)c(NC(=O)CSc2sc3c(O)cc(=O)[nH]c3c2C#N)c1 | 33.2% | 8.2% | . | 79.4µM* | -20.4%
CC1C(=O)C(=O)C=CN1C (configuration not stated) | . | . | . | . | 1.7%
CC(C)c1cc2c(s1)c1cnn(Cc3ccccc3F)c(=O)c1n2C | . | -5.1% | . | . | .

Screens from PubChem BioAssay.
